The list is not random: actives were taken first. Their share in the collection is about 4.6%.
PfHsp90 yeast 2 = reduces growth (ATP signal) of yeast expressing P. falciparum Hsp90 | S. cerevisiae expressing PfHsp90, BacTiter-Glo ATP, 48 h; yeast lacking PDR1 and PDR3 efflux regulators | inhibition, % at 9.4 µM | 310,000 compounds, 0.32% hits | AID 504621;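 active = every replicate shows inhibition above about 80%, whatever the replicate mean, limit read from the data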;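 note: 0% = DMSO neutral controls and 100% = 20 µM radicicol positive controls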
tim10-1 inh = growth inhibitors of tim10-1 mutant yeast; S. cerevisiae tim10-1 ts strain growth, BacTiter-Glo, 24 h; AID 463190; 330,000 compounds, 2.2% hits; inhibition, % at 20 µM;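 active = inhibition of at least 40%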;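 note: mutant grown at 25 °C; 0% = DMSO wells with yeast and 100% = wells holding no yeast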
tim23-1 inh = tim23-1 yeast growth inhibition. AID 463212. 330,000 compounds, 1.3% hits. inhibition, % at 20 µM. S. cerevisiae tim23-1 growth, BacTiter-Glo luminescence, 24 h;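 active = growth inhibition of the mutant yeast at or above 50%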;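 note: temperature-sensitive mutant grown at 25 °C; plate controls were DMSO-treated mutant yeast for no effect and medium wells lacking yeast for full effect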
TIM10 inh = inhibits growth of TIM10 yeast strain. S. cerevisiae TIM10 strain growth, BacTiter-Glo luminescence, 24 h. inhibition, % at 10 µM. 330,000 compounds, 1.4% hits. AID 463195;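 active = inhibition of 40% or more at the single tested concentration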;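 note: wild-type TIM10 isogenic control strain grown at permissive 25 °C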
NLRP3 yeast inh = inhibitors of NALP3 inflammasome in yeast | Yeast reconstituted NLRP3/ASC/caspase-1, beta-gal luminescence, 24 h | inhibition, % at 10 µM | 330,000 compounds, 0.39% hits | AID 2825;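 active = inhibition of 50% or more; inactive = inhibition below 50%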;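 note: plate controls were induced DMSO wells for no effect and uninduced yeast grown without galactose for full effect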
SKKanGAS inh = inhibitors of SKKanGAS S. pyogenes growth in kanamycin (SK-promoter or general growth effect); BacTiter-Glo, 6 h; inhibition, % at 7.5 µM; 300,000 compounds, 1.3% hits;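 active = mean replicate score, as percent of positive control median, at least 50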;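 note: strain carries kanamycin resistance gene driven by streptokinase promoter and grows in 40 µg/ml kanamycin; loss of luminescence reflects streptokinase promoter inhibition or plain growth inhibition; 0% = median of DMSO wells and 100% = positive control at its reference dose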
tim10-1 confirm = confirmation of tim10-1 mutant yeast growth inhibitors; shares compounds with tim10-1 inh; S. cerevisiae tim10-1 ts strain growth, BacTiter-Glo, 24 h; inhibition, % at 20 µM; 7,400 compounds, 56% hits; AID 463213;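 active = inhibition of yeast growth at or above a set limit in either of two repeat tests at 20 µM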;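 note: tim10-1 mutant grown at permissive 25 °C to find synthetic lethal compounds; 0% = DMSO yeast wells and 100% = medium wells without yeast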
TIM10 conf = confirmation of TIM10 yeast growth inhibitors; S. cerevisiae tim10 strain growth, BacTiter-Glo luminescence, 24 h; shares compounds with TIM10 inh; 4,600 compounds, 63% hits; inhibition, % at 10 µM;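 active = inhibition of yeast growth at or above a set limit in either of two replicates at 10 µM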;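 note: this counterscreen used the strain with wild-type TIM10; 0% = yeast with DMSO and 100% = medium wells lacking yeast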
tim23-1 confirm = tim23-1 yeast growth inhibition, confirmed | S. cerevisiae tim23-1 growth, BacTiter-Glo luminescence, 24 h | shares compounds with tim23-1 inh | inhibition, % at 20 µM | 4,400 compounds, 83% hits | AID 463218;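 active = inhibition above about 39% in either of two replicate wells at 20 µM, limit read from the data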;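 note: temperature-sensitive tim23-1 mutant grown at 25 °C; 0% = DMSO wells with yeast and 100% = medium wells without yeast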
An asterisk follows results filed as active; · = not tested or not shown.

SMILES	PfHsp90 yeast 2	tim10-1 inh	tim23-1 inh	TIM10 inh	NLRP3 yeast inh	SKKanGAS inh	tim10-1 confirm	TIM10 conf	tim23-1 confirm
CN(C)c1ccc(/C=N/n2c(-c3cccnc3)n[nH]c2=S)cc1	-12	13	7	8	7	15	·	·	·
CSc1nc2ccc(NS(=O)(=O)c3c(Cl)cccc3Cl)cc2s1	-38	43*	52*	35	24	34	30*	·	57*
CC12CCC(C(=O)N(CSC(=S)N/N=C\c3ccccc3Cl)C1=O)C2(C)C (stereo not given)	-8	41*	59*	57*	8	7	23	-23	41*
Cc1ccc(C(c2cc(Cl)c3cccnc3c2O)N2CCN(C)CC2)cc1 (stereo not given)	107*	41*	55*	8	38	51*	25	·	80*
O=C(Nc1ncc(Cc2cccc(Cl)c2)s1)c1cccs1	-17	43*	67*	67*	20	95*	38*	-19	55*
CC1C=CCC2C(=O)N(c3cccc(C(=O)NCc4ccccc4)c3)C(=O)C12 (stereo not given)	-1	17	20	11	1	11	·	·	·
CCOC(=O)CC1=NN(c2ccccc2)C(=O)/C1=C\c1ccc(N(C)C)cc1	3	43*	51*	51*	18	-1	43*	53*	53*
CCOC(=O)N1CCN(c2ncnc3scc(-c4ccc(Cl)cc4)c23)CC1	-7	46*	57*	32	17	2	40*	·	44*
Cc1cc(C)cc(N=Cc2ccc([N+](=O)[O-])s2)c1	106*	56*	55*	83*	19	6	71*	86*	74*
COc1cc(OC)c(C(=O)/C=C/c2ccccc2)c(O)c1O	-35	51*	58*	39	11	2	32*	·	63*
C/C(=N\NC(=S)NC1CCCCC1)c1cccs1	-62	41*	53*	58*	46	-5	24	36*	49*
CCN(CC(=O)Nc1ccc(NC(C)=O)cc1)C(=O)CCCc1c[nH]c2ccccc12	15	-11	13	10	7	·	·	·	·
CC(=O)c1ccc(OCCOc2ccc([N+](=O)[O-])cc2)cc1	10	18	38	5	28	-8	·	·	·
COCCNC(=O)c1csc2c1CCCC2	1	4	18	-1	20	0	·	·	·
CCCN(Cc1ccc(C)cc1)C(=O)c1ccc(CNS(=O)(=O)c2ccc(C(C)=O)cc2)cc1	-6	9	1	25	0	·	·	·	·
COc1cc(C)ccc1OCc1cc(C(=O)N(Cc2c(C)nn(C)c2C)C2CC2)no1	10	21	14	5	11	5	·	·	·
COc1ccc(/C(N)=N/OC(=O)c2ccc3c(c2)OCO3)cc1OC	7	69*	59*	47*	10	-4	75*	46*	56*
CCOC(=O)/C(C#N)=C/c1cc2ccccc2nc1N1CCOCC1	11	33	31	22	-2	4	·	·	·
Cc1ccc(C(=O)NCC(=O)OCCOc2ccccc2Cl)cc1	8	-7	-4	-8	13	-5	·	·	·
Cc1ccc(NC(=O)CN2C(=O)S/C(=C/c3ccncc3)C2=O)cc1	32	45*	56*	42*	16	4	42*	43*	51*
O=C(NC(=S)NCc1ccccc1)c1ccccc1Br	-23	-3	43	12	26	5	·	·	·
CC1=C(C#N)c2nc(N)c(C#N)c(C)c2/C1=C\c1ccc(C)cc1	·	73*	56*	82*	21	71*	90*	1	68*
O=[N+]([O-])c1ccc(C=Nc2ccc(Cl)c([N+](=O)[O-])c2)s1	106*	65*	51*	85*	9	·	71*	88*	77*
O=c1c2ccccc2nnn1COc1cccc(Cl)c1	-28	10	2	6	24	5	·	·	·

Screens (PubChem)
